ChEMBL document CHEMBL5606460, “ASAP - DENV-2 NS2B-NS3 protease fluorescence single point” (2024)
About 110 (5.5%) of roughly 2,000 compounds showed an effect of 50% or more. This excerpt belongs to a sample that is enriched for strong results.

Target: Genome polyprotein (dengue virus type 2) (UniProt P29990)
[1] = Thailand/16681/1984, Concentration 25.0 uM, Number of replicates 1.0

SMILES: N#Cc1cccc(-c2nc3c(C(=O)Nc4ccccc4)cc(Cl)cc3[nH]2)c1
- inhibition (Thailand/16681/1984, Concentration 99.5 uM, Number of replicates 2.0, Standard deviation 7.963520922762683 %): 14.4%
- inhibition (Thailand/16681/1984, Concentration 295.6 uM, Number of replicates 2.0, Standard deviation 58.7613445679075 %): 56.6%

SMILES: N#Cc1cccc(-c2nc3c(C(=O)NCc4cccnc4)cc(Cl)cc3[nH]2)c1
- inhibition (Thailand/16681/1984, Concentration 99.5 uM, Number of replicates 2.0, Standard deviation 2.321247122631555 %): 6.57%
- inhibition (Thailand/16681/1984, Concentration 295.6 uM, Number of replicates 2.0, Standard deviation 6.98688470817418 %): 38.2%

SMILES: CC(C)NC(=O)[C@H](Nc1ccc2c(c1)CNC2)c1cc(Cl)cc2[nH]c(-c3ccccc3)nc12
- inhibition (Thailand/16681/1984, Concentration 99.5 uM, Number of replicates 2.0, Standard deviation 1.6408381783405366 %): 91.5%
- inhibition (Thailand/16681/1984, Concentration 295.6 uM, Number of replicates 2.0, Standard deviation 0.018514941963441705 %): 97.4%

SMILES: O=C(Nc1ccc2c(c1)CNC2)c1cc(Cl)cc2[nH]c(-c3cc(C4CC4)[nH]n3)nc12
- inhibition (Thailand/16681/1984, Concentration 99.5 uM, Number of replicates 2.0, Standard deviation 0.13306805316732315 %): 94.6%
- inhibition (Thailand/16681/1984, Concentration 295.6 uM, Number of replicates 2.0, Standard deviation 0.23606011523727233 %): 88.6%

SMILES: N#Cc1cccc(-c2nc3c(C(=O)Nc4ccncc4)cc(Cl)cc3[nH]2)c1
- inhibition (Thailand/16681/1984, Concentration 99.5 uM, Number of replicates 2.0, Standard deviation 0.8007493235576281 %): 6.92%
- inhibition (Thailand/16681/1984, Concentration 295.6 uM, Number of replicates 2.0, Standard deviation 3.318711635404566 %): 36.2%

SMILES: N#Cc1cccc(-c2nc3c(C(=O)NCc4ccccc4)cc(Cl)cc3[nH]2)c1
- inhibition (Thailand/16681/1984, Concentration 99.5 uM, Number of replicates 2.0, Standard deviation 0.16663009439873022 %): -4.99%
- inhibition (Thailand/16681/1984, Concentration 295.6 uM, Number of replicates 2.0, Standard deviation 26.28702583112172 %): 8.64%

SMILES: CCc1ccc(-c2ccccc2C(=O)Nc2cnn(C)c2)c(F)c1
- inhibition (Thailand/16681/1984, Concentration 49.5 uM, Number of replicates 2.0, Standard deviation 0.8455770066617545 %): -0.985%
- inhibition (Thailand/16681/1984, Concentration 99.01 uM, Number of replicates 2.0, Standard deviation 1.2261793384720772 %): -0.538%
- inhibition (Thailand/16681/1984, Concentration 198.0 uM, Number of replicates 2.0, Standard deviation 2.01798052784263 %): 0.736%

SMILES: N#Cc1cccc(-c2nc3c(C(=O)Nc4cccnc4)cc(Cl)cc3[nH]2)c1
- inhibition (Thailand/16681/1984, Concentration 99.5 uM, Number of replicates 2.0, Standard deviation 0.04165727071859149 %): 7.45%
- inhibition (Thailand/16681/1984, Concentration 295.6 uM, Number of replicates 2.0, Standard deviation 4.418006643102565 %): 20.3%

SMILES: CCn1ncc(-c2ccccc2C(=O)Nc2cnn(C)c2)c1F
- inhibition (Thailand/16681/1984, Concentration 49.5 uM, Number of replicates 2.0, Standard deviation 1.7362397615810676 %): -3.37%
- inhibition (Thailand/16681/1984, Concentration 99.01 uM, Number of replicates 2.0, Standard deviation 3.5632406540879202 %): -3.71%
- inhibition (Thailand/16681/1984, Concentration 198.0 uM, Number of replicates 2.0, Standard deviation 2.004108271976906 %): -1.89%

SMILES: COc1c(Cl)cccc1NC(=O)C1CCN(c2ccc(C=O)cc2)CC1
- inhibition [1]: 13.9%

SMILES: C[C@H]1CCC[C@H](C)N1CCNC(=O)C1CCN(c2ccc(C=O)cc2)CC1
- inhibition [1]: 12.4%

SMILES: CNC(=O)c1cn(C[C@H]2CCCN2C(=O)c2cccc3ncsc23)nn1
- inhibition (Thailand/16681/1984, Concentration 49.5 uM, Number of replicates 2.0, Standard deviation 0.1358580059513503 %): 0.293%
- inhibition (Thailand/16681/1984, Concentration 99.01 uM, Number of replicates 2.0, Standard deviation 0.18464096005398162 %): 0.707%
- inhibition (Thailand/16681/1984, Concentration 198.0 uM, Number of replicates 2.0, Standard deviation 0.18359188284769695 %): 0.879%

SMILES: O=Cc1ccc(N2CCC(C(=O)NCc3ccc(Br)s3)CC2)cc1
- inhibition [1]: 12.4%

SMILES: Cc1cnccc1NC(=O)c1cccc(C(F)(F)F)n1
- inhibition (Thailand/16681/1984, Concentration 49.5 uM, Number of replicates 2.0, Standard deviation 0.6191824281934856 %): 0.024%
- inhibition (Thailand/16681/1984, Concentration 99.01 uM, Number of replicates 2.0, Standard deviation 1.7542746720133946 %): -0.908%
- inhibition (Thailand/16681/1984, Concentration 198.0 uM, Number of replicates 2.0, Standard deviation 1.379232208237382 %): -0.988%

SMILES: Cn1ncc2c(C(=O)Nc3ccc4c(c3)CNC4)cc(-c3cccnc3)nc21
- inhibition (Thailand/16681/1984, Concentration 99.5 uM, Number of replicates 2.0, Standard deviation 0.6966055883154065 %): -0.716%
- inhibition (Thailand/16681/1984, Concentration 295.6 uM, Number of replicates 2.0, Standard deviation 0.8690208118243027 %): 16.8%

SMILES: O=C(Nc1ccc2c(c1)CNC2)c1cc(Cl)cc(C(F)(F)F)n1
- inhibition (Thailand/16681/1984, Concentration 99.5 uM, Number of replicates 2.0, Standard deviation 0.07984298981903766 %): 98%
- inhibition (Thailand/16681/1984, Concentration 295.6 uM, Number of replicates 2.0, Standard deviation 0.03008678069059277 %): 99.8%

SMILES: N#Cc1cccc(-c2nc3c(C(=O)Nc4ccc5c(c4)CNC5)cc(Cl)cc3[nH]2)c1
- inhibition (Thailand/16681/1984, Concentration 99.5 uM, Number of replicates 2.0, Standard deviation 0.0717454001083366 %): 96.4%
- inhibition (Thailand/16681/1984, Concentration 295.6 uM, Number of replicates 2.0, Standard deviation 0.16315483385791593 %): 93.6%

SMILES: N#Cc1cccc(-c2nc3c(C(=O)NCc4ccccn4)cc(Cl)cc3[nH]2)c1
- inhibition (Thailand/16681/1984, Concentration 99.5 uM, Number of replicates 2.0, Standard deviation 0.024300186977441064 %): -1.93%
- inhibition (Thailand/16681/1984, Concentration 295.6 uM, Number of replicates 2.0, Standard deviation 0.2349015826654049 %): 5.47%

SMILES: N#Cc1cccc(NC(=O)c2cccc(OCc3c(Cl)cccc3Cl)c2)c1
- inhibition (Thailand/16681/1984, Concentration 49.5 uM, Number of replicates 2.0, Standard deviation 0.9750482899240065 %): 1.9%
- inhibition (Thailand/16681/1984, Concentration 99.01 uM, Number of replicates 2.0, Standard deviation 10.511808397875392 %): 16.1%
- inhibition (Thailand/16681/1984, Concentration 198.0 uM, Number of replicates 2.0, Standard deviation 5.918696266313343 %): 7%

SMILES: CCCOc1ccc(NC(=O)C2CCN(c3ccc(C=O)cc3)CC2)cc1
- inhibition [1]: 0.636%

SMILES: O=Cc1ccc(N2CCC(C(=O)N3CCN(C(c4ccc(F)cc4)c4ccc(F)cc4)CC3)CC2)cc1
- inhibition [1]: 1.35%
